The text below walks through data of PubChem BioAssay.

Experiment [1] concerns TRPC4 beta (transient receptor potential cation channel C4), mouse. Put plainly: TRPC4 cation channel opening, retest – cell-based, Fluo4 calcium, HEK293 TRPC4beta/mu-opioid, duplicates, 10 µM, confirmation (AID 2426;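 active means fluorescence ratio normalized to control raised more than 50% in primary screen plus both repeat runs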). As to conditions: Fluo4 calcium fluorescence, at 10 µM; stronger effect = higher value.
Experiment [2] concerns transient receptor potential cation channel C4 beta (TRPC4), mouse. In words: TRPC4 cation channel opening, second retest – cell-based, second round, Fluo4, HEK293 TRPC4beta/mu-opioid, 1 µM, confirmation (AID 2461;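 active means primary screen active and over 50% activation in each of two duplicate runs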). The following applies: Fluo4 calcium fluorescence, at 1 µM; stronger effect = higher value.
Experiment [3] deals with TRPC4 (transient receptor potential cation channel C4 beta), mouse. Put plainly: potentiation of DAMGO EC20 TRPC4 response – cell-based, second round, Fluo-4, HEK293 TRPC4beta/mu-opioid, 1 µM, confirmation (AID 2554;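 active means primary screen hit whose fluorescence ratio, in both repeats, exceeds the weak agonist control mean by 3 SD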). The following applies: DAMGO EC20, Fluo-4 calcium flux, at 1 µM; stronger effect = higher value. Background: Calcium assays in cells follow changes in intracellular calcium, usually with a dye or a luminescent sensor.

Experiment [4] relates to TRPC4 beta (transient receptor potential cation channel C4), mouse. In words: potentiation of DAMGO EC20 TRPC4 response – cell-based, Fluo-4, HEK293 TRPC4beta/mu-opioid, confirmation (AID 2555;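 active means primary screen hit whose calcium fluorescence ratio, in both repeats, exceeds the weak agonist control mean by 3 SD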). The following applies: DAMGO EC20, Fluo-4 calcium flux, at 10 µM; stronger effect = higher value.
Experiment [5] concerns the target Short transient receptor potential channel 4 (Mus musculus) (UniProt Q9QUQ5). Put plainly: blockers of DAMGO-evoked TRPC4 calcium flux – cell-based, Fluo4, HEK293 TRPC4beta/mu-opioid, confirmation (AID 2636;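 active means calcium signal cut by more than 3 SD below the full-agonist control yet still positive, in both repeats and the earlier primary screen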). As to conditions: at 10 µM; stronger effect = higher value.
The target is the same in experiment [6]. In words: blockers of DAMGO-evoked TRPC4 calcium flux – cell-based, second round, Fluo4, HEK293 TRPC4beta/mu-opioid, 1 µM, confirmation (AID 2637;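 active means calcium signal ratio cut to more than 3 SD under the fully stimulated control mean yet still positive, in both repeats and the primary screen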;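 on inhibition: percent of integrated ratio relative to wells lacking test compound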). As to conditions: at 1 µM; stronger effect = higher value.
The target is the same in experiment [7]. In words: calcium entry via TRPC4 opening agents – cell-based, HEK293 TRPC4/mu-opioid, Fluo-4 calcium, dose response (AID 434937).
Experiment [8] shares this target. Put plainly: potentiation of DAMGO-evoked TRPC4 calcium signal – cell-based, HEK293 TRPC4/mu-opioid, Fluo-4 calcium, EC20 DAMGO, dose response (AID 434941;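 active means earlier screen potentiator hit that boosts the TRPC4 ion channel at some dose, with a dose response; inactive means no potentiation, no dose response, or not a prior hit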;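 further: calcium entry triggered by an EC20 dose of DAMGO at the co-expressed mu-opioid receptor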).
The target of experiment [9] is Short transient receptor potential channel 6 (Mus musculus) (UniProt Q61143). Put plainly: TRPC6 blockade by TRPC4 inhibitor hits – cell-based, HEK293, membrane potential dye, duplicate, selectivity assay for TRPC4 inhibitor project, confirmation (AID 434948;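 active means active in primary screen and both duplicates, each dropping signal beyond three positive-control SD with fluorescence still positive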). As to conditions: HEK293 TRPC6, membrane potential dye fluorescence, at 10 µM, stimulated with maximal-effect acetylcholine; stronger effect = higher value.
Chain of Short transient receptor potential channel 6 (Mus musculus) (Q61143 whole entry, looked up): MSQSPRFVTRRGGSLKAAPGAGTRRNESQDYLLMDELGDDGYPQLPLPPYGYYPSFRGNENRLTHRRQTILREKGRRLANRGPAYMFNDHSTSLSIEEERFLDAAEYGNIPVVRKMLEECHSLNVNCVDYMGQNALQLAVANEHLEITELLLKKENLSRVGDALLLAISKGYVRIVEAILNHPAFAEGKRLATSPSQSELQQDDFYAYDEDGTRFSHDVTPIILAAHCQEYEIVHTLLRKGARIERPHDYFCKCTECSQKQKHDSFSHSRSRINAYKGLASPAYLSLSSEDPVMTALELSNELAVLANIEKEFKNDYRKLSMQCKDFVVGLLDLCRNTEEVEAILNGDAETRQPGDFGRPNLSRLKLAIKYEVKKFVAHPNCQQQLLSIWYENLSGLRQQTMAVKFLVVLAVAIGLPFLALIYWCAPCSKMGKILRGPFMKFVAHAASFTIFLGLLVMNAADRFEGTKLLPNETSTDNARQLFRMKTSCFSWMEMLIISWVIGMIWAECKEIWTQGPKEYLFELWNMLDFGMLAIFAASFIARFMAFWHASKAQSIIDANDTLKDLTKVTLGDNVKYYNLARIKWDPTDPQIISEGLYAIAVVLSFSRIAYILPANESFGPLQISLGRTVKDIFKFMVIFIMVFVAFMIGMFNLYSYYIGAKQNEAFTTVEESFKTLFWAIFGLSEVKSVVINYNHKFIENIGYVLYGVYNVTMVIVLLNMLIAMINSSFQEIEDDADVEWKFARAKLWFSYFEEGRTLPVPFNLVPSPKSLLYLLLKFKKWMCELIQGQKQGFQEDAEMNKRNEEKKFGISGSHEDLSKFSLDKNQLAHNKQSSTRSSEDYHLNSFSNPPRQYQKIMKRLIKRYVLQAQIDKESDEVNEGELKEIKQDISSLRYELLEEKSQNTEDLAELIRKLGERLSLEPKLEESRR

Experiment [10] has the same target. In words: TRPC6 opening by TRPC4 activator hits – cell-based, HEK293, membrane potential dye, duplicate, selectivity assay for TRPC4 activator project, confirmation (AID 434950;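 active means membrane potential signal rise above negative control mean plus 3 SD in both duplicates, also active in the earlier TRPC4 screen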). As to conditions: HEK293 TRPC6, membrane potential fluorescence, at 10 µM; activation: stronger effect = higher value; outcome: activation.
The target is the same in experiment [11]. In words: positive modulators of mouse TRPC6 channel – HEK293 cells, membrane potential dye, duplicate, selectivity assay for TRPC4 potentiator project, confirmation (AID 434952;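 active means compound raising the membrane signal above positive-control mean plus 3 SD in both repeats, and a primary screen hit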). As to conditions: HEK293 TRPC6, membrane potential dye fluorescence, at 10 µM, maximal acetylcholine added after compound; stronger effect = higher value.
For experiment [12], the target named is Short transient receptor potential channel 4 (Mus musculus) (UniProt Q9QUQ5). Put plainly: calcium flux activators in TRPC4/5HT1a cells, counter-screen for TRPC4 activator project, cell-based, second counter screen, HEK293 TRPC4/5HT1a, Fluo-4 (AID 434977;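 active means calcium signal rise above buffer-control mean plus 5 SD in both duplicates, and also a hit in the primary screen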). As to conditions: Fluo-4 calcium flux, at 10 µM; stronger effect = higher value.
Chain of Short transient receptor potential channel 4 (Mus musculus) (Q9QUQ5 whole entry, looked up): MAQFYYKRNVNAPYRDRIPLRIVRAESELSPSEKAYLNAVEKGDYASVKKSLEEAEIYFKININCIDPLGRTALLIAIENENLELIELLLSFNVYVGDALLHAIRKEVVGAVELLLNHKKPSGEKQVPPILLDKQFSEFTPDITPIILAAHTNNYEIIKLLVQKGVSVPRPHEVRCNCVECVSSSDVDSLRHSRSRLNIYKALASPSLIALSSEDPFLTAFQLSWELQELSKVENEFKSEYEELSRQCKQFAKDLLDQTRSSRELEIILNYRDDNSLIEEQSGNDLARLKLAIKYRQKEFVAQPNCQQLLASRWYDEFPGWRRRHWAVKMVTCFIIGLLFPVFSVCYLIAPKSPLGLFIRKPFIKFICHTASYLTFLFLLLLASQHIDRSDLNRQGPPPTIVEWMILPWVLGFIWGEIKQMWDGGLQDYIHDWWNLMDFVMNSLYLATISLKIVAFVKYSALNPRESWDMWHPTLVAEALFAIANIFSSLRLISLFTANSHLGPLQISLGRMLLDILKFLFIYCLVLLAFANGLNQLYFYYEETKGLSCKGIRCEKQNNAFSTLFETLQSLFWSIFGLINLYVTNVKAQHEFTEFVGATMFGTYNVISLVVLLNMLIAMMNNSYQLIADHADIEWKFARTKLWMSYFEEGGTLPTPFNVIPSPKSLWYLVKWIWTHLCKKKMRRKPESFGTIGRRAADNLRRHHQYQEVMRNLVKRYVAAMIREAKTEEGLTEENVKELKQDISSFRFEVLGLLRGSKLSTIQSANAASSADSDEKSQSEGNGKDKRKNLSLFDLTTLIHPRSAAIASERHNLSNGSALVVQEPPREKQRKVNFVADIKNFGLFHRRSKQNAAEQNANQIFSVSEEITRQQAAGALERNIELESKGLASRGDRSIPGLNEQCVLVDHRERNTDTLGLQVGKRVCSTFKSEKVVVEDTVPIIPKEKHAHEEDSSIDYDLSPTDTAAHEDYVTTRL
A short description of experiment [13]: serotonin-gated TRPC4 signal block – cell-based, second counter screen, HEK293 TRPC4/5HT1a, Fluo-4, counter-screen for TRPC4 inhibitor project, confirmation (AID 434978;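 active means primary screen active whose calcium signal fell more than 3 SD beyond the full-serotonin control mean in both duplicate plates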;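 on outcome: serotonin given first at submaximal then at maximal dose after compound preincubation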). As to conditions: Fluo-4 calcium flux, at 10 µM, serotonin added to trigger calcium flux; stronger effect = higher value. Background: Counterscreens check selectivity or assay interference.
Experiment [14] has as its system TRPC4 (mouse), co-expressed with 5HT1a in HEK293. In words: enhancement of serotonin-evoked TRPC4 response – cell-based, second counter screen, HEK293 TRPC4/5HT1a, Fluo-4, counter-screen for TRPC4 potentiator project, confirmation (AID 434979;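 active means signal rise over 3 SD above mean of control wells given weak agonist, in both repeats and first screen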). The following applies: Fluo-4 calcium flux, at 10 µM, serotonin added at its EC20 dose; stronger effect = higher value.
The nature of experiment [15]: nonspecific calcium rise without TRPC4 – cell-based, HEK293 mu-opioid receptor line, counter-screen for TRPC4 activator project, confirmation (AID 449723;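 active means hit in primary screen, with calcium signal over 5 SD above buffer well mean in both duplicates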;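 further: counter screen cells carry the mu-opioid receptor alone and lack TRPC4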). The following applies: HEK293 mu-opioid cells, Fluo-4 calcium fluorescence, at 10 µM; stronger effect = higher value.
Experiment [16] can be described thus: nonspecific potentiation of DAMGO calcium response – cell-based, HEK293 mu-opioid receptor line, counter-screen for TRPC4 allosteric potentiator project, confirmation (AID 449724;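 active means calcium signal rise more than 3 SD above the low-dose agonist control mean, in both duplicate plates and the primary screen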;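 further: HEK293 cells carrying mu-opioid receptor only with no TRPC4 channel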). The following applies: HEK293 mu-opioid receptor cells, Fluo-4 calcium flux, at 10 µM, compound added before EC20 DAMGO stimulus; stronger effect = higher value.

For some of these results: Entries with a potency or affinity are not part of this list. Activity calls are given as the source filed them.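 How the source made its calls, unless noted: active means primary screen activator hit with a dose response curve and TRPC4 channel activation at any tested dose; inactive means no activation, no dose response, or not a primary hit.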

As to `CCOc1ccccc1N(CC)C(=O)c1nn(C)c2c1CSc1ccccc1-2`, the outcome in experiment [1], in experiment [2], in experiment [3], in [4], in experiment [7] and in experiment [8] was inactive. Moreover, the call in [9], in [10], in experiment [11], in experiment [12], in experiment [14] and in experiment [15] was inactive. In experiment [16], the result was inactive. Besides, the inhibition (in general, the share of the control response that was lost under treatment) in experiment [5] was 95% (active); in experiment [6], 40% (active); in experiment [13] it was 18.7% (active).

As for `Cc1ccccc1OCCn1c(C)nc2ccccc21`, the result in experiment [1], in experiment [2], in experiment [3], in experiment [4], in experiment [7] and in experiment [8] was inactive. Further, the outcome in experiment [9], in [10], in experiment [11], in experiment [12], in experiment [14] and in experiment [15] was inactive. Moreover, the result in experiment [16] was inactive. Also, the results for the inhibition in [5], in experiment [6] and in experiment [13] were 36% (active), 57% (active) and 13.3% (active), respectively.

Turning to `CCOC(=O)C1(CCOc2ccccc2)CCN(Cc2cccs2)CC1`, the result in [1], in experiment [2], in experiment [3], in experiment [4], in experiment [6] and in [7] was inactive. In addition, the outcome in experiment [8], in experiment [9], in experiment [10], in experiment [11], in experiment [12] and in [13] was inactive. Moreover, the result in experiment [14], in experiment [15] and in [16] was inactive. The inhibition in experiment [5] is 80% (active).

As for `CC12CCC(C/C1=N/OC(=O)c1cccc([N+](=O)[O-])c1)C2(C)C` (stereo unspecified), the outcome in experiment [1], in experiment [2], in [3], in experiment [4], in experiment [7] and in [8] was inactive. For the same molecule, the molecule was called inactive in experiment [9], in experiment [10], in experiment [11], in experiment [12], in [14] and in experiment [15]. Besides, in [16], the result was inactive. Also, the inhibition is 82% (active) in experiment [5], 40% (active) in [6] and 28.3% (active) in experiment [13].

Turning to `COc1ccc(C2=NN(C(=O)c3ccccc3)C(c3ccc(OC)c(OC)c3)C2)c(O)c1` (stereo unspecified), the outcome in experiment [1], in experiment [2], in [3], in [4], in experiment [6] and in experiment [7] was inactive. In addition, the result in experiment [8], in experiment [9], in [10], in experiment [11], in [12] and in experiment [13] was inactive. The result in [14], in [15] and in [16] was inactive. The inhibition in [5] is 66% (active).

Turning to `CC1CCc2c(sc(/N=C/N(C)C)c2C#N)C1` (stereo unspecified), the outcome in experiment [1], in experiment [2], in experiment [3], in experiment [4], in [6] and in experiment [7] was inactive. Moreover, the outcome in experiment [8], in [9], in experiment [10], in [11], in experiment [12] and in [13] was inactive. Further, the result in experiment [14], in experiment [15] and in experiment [16] was inactive. Also, the inhibition in experiment [5] was 78% (active).

`COc1ccccc1N1CCN(CC(C)N(C(=O)C2CCCCC2)c2ccccn2)CC1` (stereo unspecified): the outcome in experiment [1], in [2], in experiment [3], in experiment [4], in experiment [7] and in experiment [8] was inactive. Besides, the molecule was classed as inactive in experiment [9], in [10], in [11], in experiment [12], in [14] and in [15]. Besides, in experiment [16], the outcome was inactive. The inhibition is 93% (active) in experiment [5], 52% (active) in [6] and 1.31% (active) in experiment [13].

As for `Cc1ccn2c(CNCCCn3cccn3)c(C(=O)N3CCCCCC3)nc2c1`, the result in experiment [1], in [2], in experiment [3], in [4], in experiment [7] and in experiment [8] was inactive. Further, the outcome in [9], in experiment [10], in experiment [11], in [12], in experiment [13] and in experiment [14] was inactive. Besides, the result in experiment [15] and in experiment [16] was inactive. Besides, the inhibition in experiment [5] is 78% (active); in experiment [6], 47% (active).

For `CCN(CC)c1nc2ccccc2c(N)c1-c1ccccc1`, the result in [1], in experiment [2], in experiment [3], in experiment [4], in [6] and in [7] was inactive. Also, the result in [8], in experiment [10], in experiment [11], in [12], in [14] and in experiment [15] was inactive. Moreover, the outcome in experiment [16] was inactive. Moreover, the inhibition in [5] was 89% (active); in experiment [9] it was 37.5% (active); in [13], 33.1% (active).

Turning to `Cc1nc(Cl)c(Cl)n1CCOc1ccccc1`, the result in [1], in experiment [2], in experiment [3], in experiment [4], in [7] and in experiment [8] was inactive. Further, the result in experiment [9], in experiment [10], in experiment [11], in [12], in [14] and in [15] was inactive. Besides, in experiment [16], the result was inactive. Besides, the inhibition in experiment [5] was 94% (active); in experiment [6] it was 46% (active); in [13] it was 18.9% (active).

`CCOC(=O)C1(Cc2ccccc2)CCN(Cc2ccc(C)s2)CC1`: the outcome in [1], in experiment [2], in experiment [3], in [4], in experiment [6] and in experiment [7] was inactive. The result in experiment [8], in experiment [9], in experiment [10], in experiment [11], in experiment [12] and in [14] was inactive. Also, the result in experiment [15] and in experiment [16] was inactive. Also, the inhibition in [5] was 88% (active); in experiment [13], 13.9% (active).

For `Cn1c(-c2ccc(F)cc2)cnc1NCc1ccc(F)cc1`, the outcome in [1], in experiment [2], in experiment [3], in experiment [4], in experiment [7] and in experiment [8] was inactive. Moreover, the result in experiment [9], in experiment [10], in experiment [11], in experiment [12], in experiment [14] and in [15] was inactive. Also, the outcome in experiment [16] was inactive. Further, the inhibition is 90% (active) in experiment [5], 68% (active) in experiment [6] and 22.5% (active) in [13].

On to `Cc1ccc(CSc2nc(-c3ccccc3)c(C#N)c(=O)[nH]2)cc1`, for which the outcome in experiment [1], in [2], in experiment [3], in experiment [4], in [5] and in [7] was inactive. The outcome in [8], in experiment [9], in experiment [10], in experiment [11], in [12] and in experiment [14] was inactive. Also, the outcome in experiment [15] and in [16] was inactive. Besides, the results for the inhibition in [6] and in experiment [13] were 49% (active) and 12% (active), respectively.

Take `CCCCNc1nc(-c2ccccc2)c(C(=O)OCC)cc1C#N`: the result in experiment [1], in experiment [2], in experiment [3], in [4], in [6] and in experiment [7] was inactive. Besides, the outcome in experiment [8], in [9], in experiment [10], in experiment [11], in experiment [12] and in [14] was inactive. Also, the result in experiment [15] and in [16] was inactive. Moreover, the inhibition in experiment [5] was 94% (active); in [13] it was 15% (active).

Turning to `NC(=O)N/N=C1\c2ccccc2-c2c(C(N)=O)cccc21`, the outcome in experiment [1], in experiment [2], in experiment [3], in experiment [4], in experiment [7] and in experiment [8] was inactive. For the same molecule, the molecule was called inactive in [9], in experiment [10], in experiment [11], in experiment [12], in experiment [14] and in experiment [15]. The outcome in experiment [16] was inactive. In addition, the inhibition in experiment [5] was 80% (active); in experiment [6], 65% (active); in [13] it was 38.9% (active).

For the molecule `COc1ccc(/C=C/C(=O)Oc2cc(O)cc(O)c2)cc1`, the outcome in [1], in [2], in experiment [3], in experiment [4], in experiment [6] and in experiment [7] was inactive. For the same molecule, the outcome in experiment [8], in experiment [9], in experiment [10], in experiment [11], in experiment [12] and in experiment [14] was inactive. The outcome in [15] and in [16] was inactive. The inhibition in experiment [5] was 96% (active); in experiment [13], 27.4% (active).
